INS promoter inh: TRM-6 insulin promoter activity inhibition; TRM-6 cells (human fetal islet line), insulin promoter-eGFP reporter, imaging; reporter expression induced with tamoxifen; inhibition, % at 2 µM; 130,000 tested, 0.9% active;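 active = inhibition above the mean plus 3 SD, with well images judged a real hit on visual review, cut at about 60% in these data, passing the limit was not always enough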
Ins promoter up: MIN6 insulin promoter up-regulation; MIN6 insulin promoter-GFP reporter, high-content imaging; stronger effect = higher value; z-score at 5 µM; 190,000 tested, 0.3% active;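 active = z-score above 3 at 5 µM with at least 500 cells counted in the well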
L major viab: inhibitors of Leishmania major promastigote growth; Leishmania major promastigotes, resazurin fluorescence viability; inhibition, % at 10 µM; 200,000 tested, 9% active; in the data active = inhibition above about 50%;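 also: promastigotes grown with compound for 44 hours at 28 °C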
PTEN del growth: growth suppressors of cells with PTEN tumor suppressor deletion. AID 827. 140,000 tested, 1.2% active. viability, % at 10 µM. HCT116 PTEN-null viability, CellTiter-Glo, 60 h; stronger effect = lower value;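 active = viability at or below a set limit, 4 SD under the median of all tested compounds, cut at about 3.7% in these data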;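 also: PTEN knockout HCT116 line with beta catenin targeted HCT116 as companion control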
Autophagy HCS: modulators of autophagy; MEF GFP-LC3 puncta imaging; test concentration mostly 10 µM; calls only at 10 µM (by protocol); 190,000 tested, 0.98% active;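 active = percentage of spot-positive cells more than 3 SD above its plate mean, without a fluorescence outlier flag or 80% toxicity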;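 also: spot-positive cell cutoff set from DMSO-treated cells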
bCat KO growth: beta-catenin-lacking colon tumor cell growth suppression; AID 818; HCT116 beta-catenin knockout viability, CellTiter-Glo, 60 h; stronger effect = lower value; viability, % at 10 µM; 140,000 tested, 1.5% active;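 active = viability at or under a set limit, the compound median less 4 SD, cut at about 6% in these data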;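 also: 0% = Hyamine 1622 control at 20 µM and 100% = untreated cell control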
The depositor's hits bear a star; i = inactive; · = no result given; + = active, no number. Rows were chosen to be rich in hits. Some 9.6% of all compounds tested hit in one or more screens of this group.

SMILES	INS promoter inh	Ins promoter up	L major viab	PTEN del growth	Autophagy HCS	bCat KO growth
O=c1c(Cl)c(NCCO)cnn1-c1cccc(Cl)c1	·	0.33	-2	·	i	·
CC1(C)CC(=O)C2=C(C1)Nc1ccccc1NC2c1ccc2c(c1)OCO2 (stereo unspecified)	-67	-0.32	51*	105	i	96
COc1cc2c(cc1NC(=O)/C=C/c1ccccc1)oc1ccccc12	-6	-0.55	10	86	+	92
COc1ccc(C(=O)N/N=C(\c2ccccc2)c2ccccn2)cc1	-15	0.4	100*	6	i	4.6*
CC(=O)c1ccc(NC(=S)N(CCCN(C)C)Cc2ccccc2)cc1	·	-0.11	·	·	·	·
CC(CSc1nc2ccccc2s1)Cn1c(N2CCCC2)nc2c1c(=O)[nH]c(=O)n2C (stereo unspecified)	·	-0.58	52*	61	i	72
COc1ccccc1-n1cnnc1SCC(=O)Nc1cccc(S(=O)(=O)N2CCCCC2)c1	-33	·	8	69	i	63
CCCNC(=O)c1cc(-c2ccco2)on1	-356	·	-6	52	i	49
COc1ccc(C(=O)NCCCc2nc3ccccc3n2Cc2ccccc2C)cc1OC	-24	-0.56	77*	80	+	92
Cc1nc(SCc2ccccc2F)c2cnn(-c3ccccc3)c2n1	-20	-1.4	4	·	i	·
COC(=O)c1cc(C(=O)N2CCN(c3cccc(Cl)c3)CC2)cc([N+](=O)[O-])c1	·	0.74	50*	·	i	·
O=C(CCCCCn1c(=S)[nH]c2ccccc2c1=O)NCc1ccc2c(c1)OCO2	27	-0.56	-10	92	i	90
CC(C)OC(=O)CSc1nc2cc3c(cc2cc1C#N)OCO3	38	0.5	-6	94	i	98
Cc1ccc(S(=O)(=O)N(CC(=O)N2CCN(c3ccc(F)cc3)CC2)C2CCCCC2)cc1	-47	-0.49	59*	65	i	73
COc1cc(/C=N/n2c(-c3ccccc3)n[nH]c2=S)cc(OC)c1O	·	-0.38	·	·	·	·
O=[N+]([O-])c1cccc(-c2ncc3ccccn23)c1	45	-1.2	-5	·	i	·
Oc1ccc(CN2CCC(Cc3ccccc3)CC2)c2cccnc12	-79	-5.1	101*	·	i	·
COC(=O)c1cccc(NS(=O)(=O)c2ccc(NC(C)=O)cc2)c1C	50	-0.24	1	81	i	91
COc1cccc(N2CCN(C(=O)c3cccn4c(=O)c5c(C)c(C)sc5nc34)CC2)c1	-36	·	-4	·	i	·
CCOC(=O)c1c(C)n(C)c2ccc(OCC(O)CN3C(=O)c4ccccc4S3(=O)=O)cc12 (stereo unspecified)	-6	-1.7	-4	102	i	103
CCCCNCCOCCOc1ccc(F)cc1	-5	-0.05	92*	78	i	78
Cc1ccc(C)c(OCCn2cc(/C=C(\C#N)C(=O)NCc3ccco3)c3ccccc32)c1	-4	-0.36	65*	91	i	83
O=C(N[C@@H](Cc1ccccc1)c1nc2ccccc2[nH]1)c1cc([N+](=O)[O-])ccc1Cl	-18	-1.2	89*	75	i	81
Cc1nn(-c2ccccc2)c(Cl)c1/C=N/NC(N)=O	·	0.18	·	·	·	·
N#CCCN(C(=O)COC(=O)c1ccc(S(=O)(=O)Nc2ccccc2)cc1)c1ccccc1	-21	0.28	-3	92	i	82
SMILES	INS promoter inh	Ins promoter up	L major viab	PTEN del growth	Autophagy HCS	bCat KO growth
Nc1ccc2c(c1)N1CCN=C1S2	·	-0.29	0	90	i	96
Cc1ccc2nc(SCC(=O)N/N=C/c3ccco3)cc(C)c2c1	-33	0.23	16	·	i	·
O=C(CSc1nnc(-c2c[nH]c3ccccc23)o1)N(Cc1ccccc1)c1ccc(F)cc1	-3	·	64*	14	i	20
Cc1cc(C)cc(NS(=O)(=O)c2ccc(NC(=S)NC(=O)c3ccc(Br)o3)cc2)c1	23	-1.7	95*	79	i	85
COc1ccccc1N(C)S(=O)(=O)c1ccc(C(=O)OCC(=O)Nc2ccccc2F)cc1	36	-0.26	11	·	i	·
CC(=O)NC(CC(=O)NC(C)c1ccc(Cl)cc1Cl)c1ccccc1 (stereo unspecified)	·	0.12	4	·	i	·
O=C(c1cnc2n(c1=O)CCS2)N1CCN(C(c2ccccc2)c2ccc(Cl)cc2)CC1 (stereo unspecified)	·	-0.69	58*	59	·	62
CCC(=O)Nc1nc2cc(OC)ccc2s1	-10	0.49	12	95	i	95
CSC1=NCCN1S(=O)(=O)c1ccc(C)cc1	79*	0.08	-5	·	i	·
O=c1[nH]c(SCc2nc3c(cnn3-c3ccccc3)c(=O)[nH]2)nc2ccccc12	·	0.51	0	30	i	22
CCc1nn(CC(=O)NCCCN(Cc2ccccc2)C(C)C)c(=O)c2cc3sccc3n12	·	-1.4	26	93	i	94
O=C(NCc1cccnc1)c1cccc(Cl)c1	30	0.23	-7	104	i	99
CN(c1ccccc1)S(=O)(=O)c1cccc(C(=O)Nc2ccc3c(c2)CCC3)c1	-20	0.15	75*	57	i	64
CCOC(=O)c1ccc(NC(=O)N2CCN(c3ccccn3)CC2)cc1	35	-0.4	5	89	i	93
CCc1ccc(/C=C2\SC(=S)N(CCC(=O)N3CCN(C)CC3)C2=O)cc1	·	1.7	99*	·	i	·
CCS(=O)(=O)N1CCN(c2c(Cl)cccc2[N+](=O)[O-])CC1	-6	-0.06	0	87	i	92
CCOC(=O)c1c(NC(=O)CN2CCCCC2)sc(CN(C)C)c1-c1ccccc1	-4	-0.44	52*	·	i	·
CC1Cc2ccccc2N1C(=O)CN(C)S(=O)(=O)c1cccc2cccnc12 (stereo unspecified)	·	-0.77	-7	100	i	89
CC1CCN(c2nc3nonc3nc2N2CCC(C)CC2)CC1	10	·	26	73	i	80
Cc1ccn2cc(CCNC(=O)Cc3cccs3)nc2c1	·	-0.14	-8	·	i	·
O=S(=O)(NCC(Nc1ccc(Cl)cc1)c1ccccc1)c1ccccc1 (stereo unspecified)	-50	-0.44	13	71	i	78
O=C(CN1CCOCC1)Nc1cc(C(F)(F)F)ccc1Cl	·	-0.53	17	·	i	·
Cc1cccc(/C(N)=N/OC(=O)Cc2ccccc2)c1	·	-0.52	-3	·	i	·
CCN(CC)CC#CCC(O)(c1ccccc1)C1CCCC1 (stereo unspecified)	0	-0.45	73*	91	i	85
Cc1cccc(Nc2cc(C)c3c(O)cccc3n2)c1C	-37	-1.5	99*	20	i	23
O=c1c2ccc([N+](=O)[O-])c3cccc(c32)c2nc3ccccc3n12	·	0.31	28	5	+	12
CC(C)(C)c1ccc(C(=O)NCc2ccccc2)cc1	·	-0.31	-5	·	i	·
COc1ccc(C(C(=O)NC(C)(C)C)N(Cc2cccs2)C(=O)CCC(=O)Nc2cc(C)on2)cc1 (stereo unspecified)	-25	·	97*	74	i	76

Screening data: PubChem, several laboratories
